# In the library only some 18% were active in any assay of this set; here they are far more common.
# Six1-Eya2 blk: qHTS Assay for Inhibitors of the Six1/Eya2 Interaction; AlphaScreen GST-Six1/His-Eya2 binding, biochemical; active compounds read low; activity change, % (concentration not given with the values); hit rate 0.56% among 360,000; AID 651725, 2012; in the data active = activity change below about -65%; inconclusive = mostly about -30% to -63%
#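 Compounds are tested against tagged Six1 and Eya2 proteins bridged by glutathione donor and nickel acceptor beads; after a one-hour incubation at 37 °C without light, AlphaScreen emission is recorded.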
# TDP1 cell CPT: qHTS for Inhibitors of human tyrosyl-DNA phosphodiesterase 1 (TDP1): qHTS in cells in presence of CPT | Potency, µM (highest dose often 46.2 µM), for inactives: at the highest dose activity change, negative = growth inhibition, most hits filed as inhibitors | hit rate 12% among 420,000 | chicken DT40 Tdp1-/-;hTDP1 cells + 20 nM CPT, ATP luminescence, 48 h; note: potency is the fitted concentration of half-maximal effect; nearly all actives have a fitted effect of over 55% in size
#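 Chicken DT40 Tdp1-/- cells stably complemented with human TDP1 were seeded at 400 cells/well in medium containing 20 nM camptothecin, exposed to pin-transferred compounds, and grown at 37 °C for at least 48 hr. Viability was read as ATP luminescence.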
# TDP1 block: qHTS Assay for Inhibitors of Tyrosyl-DNA Phosphodiesterase (TDP1). Tyrosyl-DNA phosphodiesterase 1 (Homo sapiens), Q9NUW8. recombinant TDP1, AlphaScreen DNA substrate cleavage. Potency, µM (titrated, usually from 130 µM), without a hit: at the highest dose activity change, negative = inhibition, most hits filed as inhibitors. hit rate 0.28% among 350,000; note: potency is the fitted concentration of half-maximal effect; nearly all actives have a fitted effect of over 40% in size
# Target sequence (Q9NUW8 whole entry, looked up): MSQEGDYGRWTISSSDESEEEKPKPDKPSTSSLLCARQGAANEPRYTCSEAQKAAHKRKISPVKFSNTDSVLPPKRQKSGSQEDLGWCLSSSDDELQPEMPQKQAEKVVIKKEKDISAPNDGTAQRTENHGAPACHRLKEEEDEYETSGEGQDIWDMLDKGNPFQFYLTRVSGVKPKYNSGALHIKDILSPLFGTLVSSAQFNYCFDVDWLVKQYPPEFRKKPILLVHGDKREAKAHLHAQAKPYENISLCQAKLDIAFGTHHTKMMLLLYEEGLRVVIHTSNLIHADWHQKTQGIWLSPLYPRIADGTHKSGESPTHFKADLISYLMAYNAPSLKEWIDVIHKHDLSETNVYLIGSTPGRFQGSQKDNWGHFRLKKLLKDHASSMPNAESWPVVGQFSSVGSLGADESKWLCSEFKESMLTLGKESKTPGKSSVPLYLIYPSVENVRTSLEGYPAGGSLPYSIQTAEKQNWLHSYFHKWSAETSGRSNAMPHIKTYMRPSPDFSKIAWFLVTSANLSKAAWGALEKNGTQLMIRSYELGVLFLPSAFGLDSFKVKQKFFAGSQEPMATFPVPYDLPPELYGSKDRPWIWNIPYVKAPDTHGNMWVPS
#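 E. coli-derived human Tdp1, 1 nM final. Cpd preinc 15 min RT; substrate 15 nM final, 5 min RT; AS bead mix 10 ug/ml final, 10 min RT. Signal loss = tyrosine-FITC cleavage. No-enzyme wells = max signal.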
# TDP1 cell noCPT: qHTS for Inhibitors of human tyrosyl-DNA phosphodiesterase 1 (TDP1): qHTS in cells in absence of CPT; DT40 Tdp1-/- hTDP1 cells, no CPT, ATP luminescence, 48 h; Potency, µM (doses to about 46.2 µM), for inactives: at the highest dose activity change, negative = growth inhibition, actives largely listed as inhibitors; hit rate 15% among 420,000; AID 686978, 2013; note: potency is the fitted concentration of half-maximal effect; nearly all actives have a fitted effect of over 55% in size
#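 Readout: luminescence from CellTiter-Glo after 30 min in the dark at RT. Cells: DT40 Tdp1-/- with stable hTDP1, 400/well. Exposure: compounds alone, ≥48 hr, 37 °C.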
# CtBP-E1A blk: qHTS Assay for Inhibitors of the CtBP/E1A Interaction | activity change, % (test concentration not listed) | AID 651724, 2012 | hit rate 0.49% among 340,000 | AlphaScreen GST-E1A/His-CtBP binding, 1536-well; active compounds read low; in the data active = activity change below about -65%; inconclusive = mostly about -30% to -63%
#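 In 5 uL wells, 23 nL compound meets equimolar GST-E1A and His-CtBP (5X stock 125 nM each) for 2 h, 37 °C. Beads (5X, 50 ug/mL) then 1 h, 37 °C, dark.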
# IL1B secr inh: qHTS for Inhibitors of Inflammasome Signaling: IL-1-beta AlphaLISA Primary Screen; THP-1 LPS/ATP IL-1B secretion, AlphaLISA, 16 h; active compounds read low; activity change, % at 57.5 µM; hit rate 4.7% among 360,000; AID 743279, 2014; in the data active = activity change below about -50%; inconclusive = mostly about -30% to -49%
#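 Secreted IL-1B measured by AlphaLISA bead assay after 16 h compound exposure of THP-1 cells; compounds (final up to 57.5 uM) added 1 h before LPS (250 ng/mL) and ATP (1.25 mM) stimulation; lower signal means less secretion.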
# An asterisk follows results filed as active; ? = inconclusive; nt = no result given; [ ] = remark or other dose. Unless noted, calls come from the whole dose curve; as a rule, active = well fitted curve in the direction sought with a large enough effect; inconclusive = small, poorly fitted or top-dose-only effect, or another doubt; inactive = no such curve, though single readings can be large; an effect the other way counts as inactive or inconclusive. % is set by controls: 0 for no effect and ±100 for the full control effect.
SMILES,Six1-Eya2 blk,TDP1 cell CPT,TDP1 block,TDP1 cell noCPT,CtBP-E1A blk,IL1B secr inh
CC(=O)Nc1cccc(C(=O)/C=C/c2ccc(C)cc2)c1,7.7,9.2µM*,-2.6%,10.3µM*,5.0,-102.2*
CCCCC(=O)Nc1ccc(C(=O)Nc2nc(CC(=O)OCC)cs2)cc1,-2.6,22.4µM*,-3.0%,?,0.2,-10.7
CN(C)S(=O)(=O)c1ccc(C(=O)NCCc2ccco2)cc1,-2.8,-7.6%,2.5%,23.1µM*,-7.7,-4.0
O=C(Nc1ccccc1)/C(=C/c1ccccc1)c1ccccc1,8.6,?,5.8%,11.6µM*,15.5,-9.2
CCC1=Nc2cc(C(=O)NC3CCCC3)ccc2Sc2ccc(Cl)cc21,nt,0.92µM*,2.1%[12.3 µM],0.92µM*,nt,nt
O=c1cc(CN2CCOCC2)c2ccccc2o1,1.1,-12.3%,nt,-0.5%,0.6,0.0
CCc1nc2c(sc3nc4c(cc32)COC(C)(C)C4)c(=O)n1Cc1ccco1,-24.9,23.1µM*,5.4%,23.1µM*,-12.4,0.0
CCCOc1ccc(N2C(=O)CC(NCc3cccnc3)C2=O)cc1 (configuration not stated),-7.4,5.0%,6.0%,-15.3%,-0.1,33.1
CN(C)c1ccc(NC(=O)Cn2cc(S(=O)(=O)Cc3cccc(Cl)c3)c3ccccc32)cc1,nt,?,5.0%,?,nt,nt
COc1cc(NC(=O)C(C)C)ccc1NC(=O)c1ccco1,-7.6,6.3%,5.0%,-0.1%,-11.3,-19.1
Cc1nc(C#N)c(NCc2ccc3c(c2)OCO3)o1,-8.3,-20.1%,0.0%,-29.2%,6.2,0.5
Cc1ccc(S(=O)(=O)N2CCOCC2)cc1NC(=O)CSc1nnc2cc(C)c3ccccc3n12,?,?,2.7%,23.1µM*,11.6,-20.8
CCn1cc([N+](=O)[O-])c(C(=O)N2N=C(c3ccc(OC)cc3OC)CC2c2ccccc2O)n1 (configuration not stated),-19.2,?,2.5%,14.6µM*,2.1,-2.1
O=C(CCCSc1nc2ccccc2c(=O)[nH]1)c1ccccc1,-3.4,?,2.6%,14.6µM*,0.9,42.9
COc1ccc(NC(C)=O)cc1NC(=O)CSc1nnc(-c2ccccc2)n1N,4.3,-5.9%,2.0%,-15.1%,0.0,20.5
O=C(N/N=C\c1ccc(-c2ccccc2[N+](=O)[O-])o1)C1COc2cc3ccccc3cc2O1 (configuration not stated),?,?,2.1%,?,-19.4,7.5
COc1ccc(C)cc1S(=O)(=O)N1CCC2(CC1)OCCN2S(=O)(=O)c1ccccc1,-1.6,?,nt,?,1.7,10.2
Cc1cc(C)cc(NS(=O)(=O)c2c(C(=O)N3CCCCCC3)c(C)n(C)c2C)c1,0.8,?,8.2%,?,-1.9,-16.4
NC(=O)CC(NC(=O)Cc1cccc2ccccc12)c1ccc(NCCc2ccccc2F)c([N+](=O)[O-])c1 (configuration not stated),2.6,20.6µM*,1.2%,?,-0.1,20.4
CCOc1cc(S(=O)(=O)N2CCCC2)c(C)cc1C,6.2,-2.3%,?,-6.3%,6.7,16.7
Cc1nn(CC(=O)Nc2nccs2)c(C)c1[N+](=O)[O-],-5.4,6.7%,-2.7%,2.0%,nt,15.4
Cn1nc(C(F)(F)F)c(-c2cccc(C(F)(F)F)c2)c1NC(=O)c1ccco1,-1.7,-28.7%,0.0%,-21.9%,2.0,-21.2
C=C(C)Cn1c(C)cc(C)c(S(=O)(=O)c2ccc(C)cc2)c1=O,22.3,?,-10.8%,?,28.3,12.6
CC(C)CNC(=O)COC(=O)c1c2c(nc3ccccc13)/C(=C\c1cccs1)CC2,42.3,?,nt,20.6µM*,42.2,-4.6
CC(C)(C)C1CCC(OC(=O)CN2CCOCC2)CC1 (configuration not stated),-1.6,-10.7%,0.7%,-4.8%,8.7,8.3
SMILES,Six1-Eya2 blk,TDP1 cell CPT,TDP1 block,TDP1 cell noCPT,CtBP-E1A blk,IL1B secr inh
COc1ccc(C(=O)NCc2ccccc2)cc1S(=O)(=O)N1CCCc2ccccc21,-4.7,15.8µM*,9.8%,?,-2.4,5.1
O=C(CCc1nnc(Cc2cccc(C(F)(F)F)c2)o1)NC1CC1,1.5,-8.6%,6.0%,10.6%,1.6,5.4
CCc1ccc(N2C(=O)C3CCCN3C2=S)cc1 (configuration not stated),6.9,6.5%,nt,?,6.7,-14.6
CCc1ccc(/C=C2\SC(=S)N(CCCC(=O)NCCCN3CCOCC3)C2=O)cc1,-14.4,20.6µM*,nt,?,-8.3,-56.7*
Cc1ccc(-c2c[nH]c(=S)n2-c2ccccc2F)cc1,-20.1,?,6.9%,23.1µM*,-26.2,-1.9
COc1ccc(NC(=O)Cn2c(=O)n(-c3cc(C)cc(C)c3)c(=O)c3oc4ccccc4c32)cc1OC,nt,8.2µM*,5.1%,8.2µM*,nt,nt
Cc1cccc(NC(=O)c2ccccc2Br)n1,-6.5,-19.6%,4.9%,-23.3%,5.8,39.6
COc1ccnc(Oc2ccccc2)c1C#N,1.7,-9.7%,-1.0%,-8.8%,0.0,-7.3
CC(C)(C)Nc1nc2ccc([N+](=O)[O-])cc2o1,0.8,-4.3%,nt,-15.2%,-0.1,-23.9
O=C(c1cccs1)c1cn(CCOc2ccccc2F)c2ccccc12,nt,?,5.3%,18.4µM*,nt,nt
O=C(Nc1ccc(F)cc1)c1c(Cl)nc2ccccn12,-5.1,4.1%,5.1%,?,-0.4,20.8
Cc1ccc(/C=C(\C#N)c2nn(-c3ccccc3)c(N)c2C#N)cc1,-1.4,?,0.0%,14.6µM*,-11.6,?
C=C(C)C(=O)OC1(C(F)(F)F)Oc2cc(C)ccc2NC1=O (configuration not stated),-10.7,16.4µM*,-3.8%,16.4µM*,2.2,-72.9*
COc1cc2c(-c3ccc(O)cc3)nc3c(c(C)nn3-c3ccccc3)c2cc1OC,0.7,11.6µM*,?,18.4µM*,2.9,22.2
c1coc(-c2nnc(-c3ccco3)nn2)c1,?,5.8µM*,nt,11.6µM*,-17.7,-76.0*
CCOC(=O)c1[nH]c2ccc(OC)cc2c1NC(=O)c1ccc(OC)c(OC)c1,-12.2,-24.4%,1.3%,?,2.5,0.0
O=C1c2cccnc2C(=O)N1Cc1ccco1,-9.6,-3.9%,2.1%,-2.1%,-9.5,6.6
